The campaign covered roughly 68,000 compounds. About 2,700 (4%) showed an effect of 50% or more. Only a selection was taken, and strong results are over-represented in it overall.
Tested on: Plasmodium berghei
Experiment: Screen against P. berghei liver stage (PbLuc), transformed with Luciferase, at 2uM
Type: functional, HepG2
Conditions: tested at 2 uM

SMILES | INHIBITION [%]
CC(C)NC(=O)CN1CCC(c2cccc(F)c2)C1 (stereo unspecified) | 28.33
CCCc1nn(C2CCN(C(C)C)C2=O)c(=O)o1 (stereo unspecified) | -78.95
CC(CNC(=O)NCc1ccsc1)CC1(C)OCCO1 (stereo unspecified) | -35.5
O=C(N1CCCC1)N1CCOCC2(C1)CN(c1ccccc1)C(=O)CO2 (stereo unspecified) | 56.38
CC(C)CS(=O)(=O)CCNC(=O)Nc1cccc2ncccc12 | -41.73
c1cc2c(cc1CN1CCC(Cc3noc(C4CC4)n3)CC1)OCCO2 | 1.52
Cc1cc(CN(C)C(=O)NCc2ccccn2)no1 | 26.62
Cc1ncsc1CN(Cc1ccccc1)Cc1ccncc1 | 61.06
CC(C)COCc1cncc2c1CCN(Cc1cnn(C)c1)C2 | -40.42
CCc1nc(C2CCCN2C(=O)CCn2cncn2)no1 (stereo unspecified) | 7.54
CCCn1cc(C(=O)NC2CCN(CC(=O)NC3CC3)CC2)c(C)n1 | 16.35
Cc1ccc([C@]2(O)CC[C@H]3CN(Cc4cccnc4)C[C@H]32)nc1 | 12.16
CNC(=O)CN1CCN(C(=O)c2ccn(C)c(=O)c2)CC1 | -16.28
CCCc1n[nH]c(C2CN(C(=O)Cn3ccccc3=O)CCO2)n1 (stereo unspecified) | -53.98
O=C(c1cnccn1)N1CCCC(Cc2cccc3ncccc23)C1 (stereo unspecified) | -3.58
CCCC(C)Sc1nnnn1C1CCOCC1 (stereo unspecified) | 61.27
Cc1cnc(CN2CCCC2c2noc(C(C)C)n2)cn1 (stereo unspecified) | 13.86
Cc1cc(C)nc(C2CCN(c3ccncn3)C2)n1 (stereo unspecified) | 80.06
Cn1ccnc1CN1CCN(c2ccc(C#N)cc2F)CC1 | -5.15
O[C@@H]1CC(CNCC2CCCC2)(COc2cccnc2)C[C@@H]1O (stereo partly specified) | 42.64
Cc1ccc(C)c(OCC(=O)NC2CCN(c3ccccn3)CC2)c1 | 63.89
COc1ccc(CCNCc2c(C)nn(C)c2N(C)C)cc1OC | 7.74

SMILES | INHIBITION [%]
Cc1nnc(N2CCOC(C)(C(=O)NC3CCCC3)C2)c2ccccc12 (stereo unspecified) | 51.88
O=C(N[C@@H]1CN(Cc2ccco2)[C@@H]2CCCO[C@@H]21)c1cscn1 | -2.81
CCc1nc2n(n1)CC(Nc1ccnc(-c3ccccc3)n1)CC2 (stereo unspecified) | -1.33
COCCOCC(=O)Nc1ccc(C)cc1F | 11.28
CCNC(=O)[C@@H]1C[C@@H](NC(=O)c2cccn2C)CN1CCCSC | 29.89
CCc1nnsc1C(=O)NC1CCN(c2ccccn2)CC1 | 11.97
CC(C)c1cc(NC(=O)CN2CCCC2Cn2cncn2)on1 (stereo unspecified) | -98.79
NCCCn1nc(C(F)(F)F)c2c1CCC2 | 58.18
CC(C)CN1C[C@@H]2C(=O)NC3(CCN(C(=O)c4cccnc4)CC3)[C@@H]2C1 | 14.47
O=C(c1ccc(=O)[nH]n1)N1CCc2ccccc21 | 54.52
CCOC(=O)c1ccccc1NC(=O)CN(C)Cc1ccccc1Cl | 16.25
CN1CCc2nc(C3CCCN(S(=O)(=O)N4CCCC4)C3)ncc2C1 (stereo unspecified) | -1.51
Cc1cccn2cc(CC(=O)N3CCCC(n4cncn4)C3)nc12 (stereo unspecified) | -45.23
CCN1CC(CN(C)c2cc(C)nc(N)n2)Oc2ccccc21 (stereo unspecified) | -10.39
CCc1nc(C2CCCN2Cc2nnc(C3CCC3)o2)no1 (stereo unspecified) | 16.26
CCOCCC(=O)N1CCc2cccc(S(=O)(=O)N3CCOCC3)c2C1 | 23.82
CN1CCN(C(=O)c2cn(Cc3ccccc3)c3ncccc23)CC1 | 46.61
CCOc1cccc(NS(=O)(=O)c2cc(C)c(C(=O)O)s2)c1 | 40.85
CSCC(=O)N1CCCC(CCC(=O)N(C)CCc2ccccn2)C1 (stereo unspecified) | 28.62
CCS(=O)(=O)NCC(Cc1cccc(F)c1)N1CCNC1=O (stereo unspecified) | -35.92
NC(=O)CC1CCN(C(=O)c2csc(-c3ccccc3F)n2)CC1 | 51.96
CN(C)C(=O)CCC(=O)N1CCC2(CC1)COC2 | 15.02

SMILES | INHIBITION [%]
CCc1noc(-c2ccc(SCC(=O)O)nc2)n1 | 47.9
CCNC(=O)[C@@H]1C[C@@H](NC(=O)c2ccsc2)CN1CCCSC | 68.61
COc1ncc(CN2C[C@@H]3CC[C@@](O)(c4ccc(C)cn4)[C@@H]3C2)cn1 | -2.21
COc1ccc(F)cc1-n1cnc(CCNC(C)=O)c1 | 45.82
O=C([C@@H]1COC[C@H]2CN(c3ccncn3)C[C@H]21)N1CCCC1 | 25.58
Cc1noc(C)c1C(=O)N1CC[C@H]2C[C@@H](c3nccs3)O[C@@H]2C1 | -17.88
Cc1cccc(CN2CCC(C3Nc4ccccc4S(=O)(=O)N3)CC2)n1 (stereo unspecified) | 7.38
O=C(NCc1cncc2c1CCN(C1CCOCC1)C2)c1ccno1 | 36.06
Cc1ccc([C@]2(O)CC[C@H]3CN(Cc4cccc(Cl)c4Cl)C[C@H]32)nc1 | 45.82
O=C(CCC(=O)N1CCC(c2noc3cc(F)ccc23)CC1)NC1CC1 | 11.87
CS(=O)(=O)NCC1CCCN(C(=O)Nc2ccccc2F)C1 (stereo unspecified) | -5.61
CC(C)(C)NC(=O)c1cccc(CN2CCS(=O)(=O)CC2)c1 | 12.32
COCc1nc(C(=O)NS(=O)(=O)c2c(C)c(C)cc(C)c2C)cs1 | 18.85
CN(CC(=O)NCC(F)(F)F)C(=O)c1ccc(C(=O)OC(C)(C)C)cc1 | -16.4
Cn1ccnc1CN(CCO)C(=O)c1cnc2ccccc2c1 | 29.71
CCN(C(=O)CCn1cccn1)C1CC1 | 72.05
Cc1ccccc1-c1cc(NC(=O)NC2CC2)n(CCO)n1 | 57.75
COC(=O)c1ccn(COc2ccccc2Cl)n1 | 8.41
OCC(O)CN1CCc2onc(-c3ccc(C(F)(F)F)cc3)c2C1 (stereo unspecified) | -83.25
Cc1cnn(CC2CCCCN2C(=O)c2ccc3[nH]nnc3c2)c1 (stereo unspecified) | 39.32
CC1(C(=O)NCc2ccsc2)CCOCC1 | 5.75
CCC(O)CN1CCN(C(=O)c2ccc(Cn3cccc3)cc2)CC1 (stereo unspecified) | -25.46

SMILES | INHIBITION [%]
CC(C)c1nc(C2CCCN(C(=O)c3ccc4[nH]cnc4c3)C2)no1 (stereo unspecified) | 33.91
CC(OCC(F)(F)F)C(=O)NCCN(C)C (stereo unspecified) | -6.73
O=C(NCc1cncc2c1CCN(CC1CCOC1)C2)c1ccno1 (stereo unspecified) | 69.13
O=C1CC(NS(=O)(=O)N2CCOCC2)CN1Cc1ccccc1 (stereo unspecified) | 21.22
CC1c2ncc(COc3cccnc3)n2CCN1C(=O)C1=CCCCC1 (stereo unspecified) | 52.36
Cc1cccc(C(=O)N2CCCCC2c2[nH]ncc2S(C)(=O)=O)c1 (stereo unspecified) | 52.69
CCCOCCN1CCC2(CC1)CC(=O)N(Cc1cc(F)cc(F)c1)C2 | 7.13
CCc1nc(C2CCCN2CCCS(N)(=O)=O)no1 (stereo unspecified) | 22.29
CC(=O)N1CCN(C(=O)Cc2cnc(-c3c(Cl)cccc3Cl)s2)CC1 | 25.61
CCc1nc(C2CCCN2CCCSC)no1 (stereo unspecified) | 55.92
CC(C)N1CC(C(=O)NCc2ccnc(-n3cccn3)c2)CC1=O (stereo unspecified) | -47.05
CNC(=O)C1CCCN(c2nc(-c3ccco3)nc3c2CCNCC3)C1 (stereo unspecified) | -44.93
CC1COCCN1Cc1nc(Cc2ccccc2)no1 (stereo unspecified) | -23.37
Cc1nc(CN(Cc2cccnc2)Cc2ccsc2)c[nH]1 | 2.76
CNc1cncc(C2CCCN2S(=O)(=O)c2ccccc2F)n1 (stereo unspecified) | 29.89
Fc1ccc(CN2CCC3(CCCN(c4nncs4)C3)C2)cc1 (stereo unspecified) | 3
OC[C@H]1CN(Cc2c(Cl)cncc2Cl)C[C@H]1CN1CCCCCC1 | -34.9
CCC(=O)Nc1cc(Cl)ccc1C(=O)N(C)Cc1noc(CC)n1 | 1.1
Cc1cc(CN(C)C(=O)NCc2ccco2)no1 | 66.88
Cc1ccc2cccc(Oc3nc(C)c(C(=O)O)s3)c2n1 | 27.11
NC(=O)C(NC1CCN(CC2CCCCC2)CC1)c1ccccc1 (stereo unspecified) | 15.27
COCc1cnc2n1CCN(C(=O)c1cnc3ccccc3c1)C2C (stereo unspecified) | -17.69

SMILES | INHIBITION [%]
CCn1cc(CN2CCCN(C(=O)C3(C)CCOCC3)CC2)cn1 | -1.55
Cn1cc(CN2CCc3c(COCC4CC4)cncc3C2)cn1 | -11.66
Oc1cc(C2CCCN(Cc3cccs3)C2)nc(-c2ccccn2)n1 (stereo unspecified) | 30.29
Cc1cnc(-c2nc(C3CCN(Cc4ccccc4O)CC3)no2)cn1 | -10.49
CC(Cn1cncn1)NC(=O)Nc1ccc(COC2CCCC2)cc1 (stereo unspecified) | 1.01
NCc1cn(CC2CCCN(C(=O)NCCc3ccc(F)cc3)C2)nn1 (stereo unspecified) | 62.51
Cc1ccc(OC2CCN(S(=O)(=O)N(C)C)CC2)nc1 | 15.75
CC(C)C(=O)N1CCC2(CN(CC3CCCC3)C2)C1 | 0.32
Cc1ccc(OC2(C(=O)NC(C)Cc3ccsc3)CCNCC2)cc1 (stereo unspecified) | 26.35
CCCn1nc(C(=O)N2CCCC2c2noc(C)n2)ccc1=O (stereo unspecified) | -17.18
Cc1cc(C(=O)N2CCc3ncnc(N4CCSCC4)c3CC2)[nH]n1 | 64.2
Clc1ccccc1C1(c2ccnc(-c3ccncc3)n2)CCNCC1 | -14.84
O=S(=O)(CC1CC1)c1ncc(CN2CCSCC2)n1CC1CCCO1 (stereo unspecified) | 65.76
CC(C)N(CCO)C(=O)C1CCC(=O)N(CCc2cccc(F)c2)C1 (stereo unspecified) | 66.74
CC(CCc1ccccc1)NC(=O)Nc1cnn(CC(N)=O)c1 (stereo unspecified) | 41.72
COc1ccccc1CCNC(=O)N(C)C(C)CS(C)(=O)=O (stereo unspecified) | 50.46
CCS(=O)(=O)NC1CCCN(Cc2ccn(C)c(=O)c2)C1 (stereo unspecified) | -21.09
Nc1c(N2CCOCC2)ncnc1N1CCOCC1 | -18.65
